Source: PubChem
Pf Dd2 growth: P. falciparum Dd2 growth inhibitors, primary screen, SYBR Green fluorescence, single dose replicates | 72 h; hits give low values | activity change, % at 10 µM | actives 2.3% (n = 94,000); in the data active = activity change below about -80%; inconclusive = no clear call, values can overlap the other calls
C diff growth: C. difficile growth inhibitors, primary screen, HTS. AID 1259249, 2017. actives 0.25% (n = 86,000). Clostridium difficile clinical isolate growth, OD600, 24 h; hits give low values. growth activity, negative = inhibition, % at 16 µg/mL (by protocol);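 active = mean growth activity at or below -80% and every replicate also at or below -80%; inconclusive = mean at or below -80% but some replicate above -80%; inactive = mean growth activity above -80%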;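 note: 0% = DMSO wells and -100% = levofloxacin 16 µg/mL wells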
T cruzi growth-1: T. cruzi intracellular proliferation inhibitors, primary screen, cell-based, beta-gal Tulahuen parasites, NIH3T3 host, luminescence; T. cruzi beta-gal in NIH3T3, GalScreen luminescence, 90 h; AID 624255, 2012; inhibition, % at 8.34 µM; actives 5.9% (n = 77,000);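 active = mean inhibition above about 93%, with at least 55% of replicates each passing it, limit read from the data, passing the limit was not always enough; inconclusive = only one of those two conditions holds; inactive = neither condition holds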
T cruzi growth-2: T. cruzi intracellular proliferation inhibitors, confirmation, cell-based, NIH3T3 host, beta-gal parasite, luminescence, cherry-pick; shares compounds with T cruzi growth-1; T. cruzi beta-gal in NIH3T3, GalScreen luminescence, 90 h; inhibition, % at 8.35 µM; actives 72% (n = 5,600); AID 651739, 2012;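 active = mean replicate inhibition above about 95% and at least 55% of replicates individually reaching it, limit read from the data; inconclusive = only one of the two criteria is met; inactive = neither criterion is met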
T cruzi growth-3: inhibitors of intracellular T. cruzi replication, confirmation, NIH3T3 host cells, beta-gal parasites, cherry-pick, set 2. shares compounds with T cruzi growth-1. T. cruzi beta-gal in NIH3T3, GalScreen luminescence, 90 h. inhibition, % at 2.09 µM. actives 21% (n = 5,600). AID 651740, 2012;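 active = mean inhibition above about 95%, with at least 55% of replicates also reaching it, limit read from the data; inconclusive = meets just one of the two conditions; inactive = meets neither condition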;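 note: plate controls were neutral control median for no effect and positive control median for full effect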
NIH3T3 tox: cytotoxicity in mouse NIH/3T3 fibroblasts, confirmation, cytotoxicity control for T. cruzi proliferation inhibitor project, cell-based, cherry-pick, single point; shares compounds with T cruzi growth-1; cytotoxicity (signal decrease), % at 8.35 µM; NIH/3T3 viability, CellTiter-Glo ATP luminescence, 90 h; AID 651742, 2012; actives 14% (n = 5,600);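 active = mean signal decrease across replicates above about 35% based on untreated-well scatter, with enough replicates individually passing, limit read from the data; inconclusive = no rule stated though some were filed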;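 note: 0% = median of neutral control wells and 100% = median of positive control wells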
NIH3T3 tox 2: NIH/3T3 fibroblast cytotoxicity, confirmation, cytotoxicity control, cell-based, cherry-pick, single point, set 2; shares compounds with T cruzi growth-1; NIH/3T3 viability, CellTiter-Glo ATP luminescence, 90 h; inhibition, % at 24.9 µM; actives 56% (n = 5,600); AID 651744, 2012;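 active = mean loss of cell viability signal at or above a set limit, and enough replicates individually reaching it; inconclusive = meets only the mean limit or only the replicate share; inactive = meets neither condition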;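 note: 0% = median of neutral control wells and 100% = median of positive control wells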
* hit, by the source's call; ? = inconclusive; · = no result shown. Sampled rows, rich in hits. Any-hit rate of the full collection: about 6.8%.

SMILES	Pf Dd2 growth	C diff growth	T cruzi growth-1	T cruzi growth-2	T cruzi growth-3	NIH3T3 tox	NIH3T3 tox 2
C[C@@H]1CCCCO[C@@H](CN(C)Cc2ccc3c(c2)OCO3)[C@@H](C)CN([C@H](C)CO)C(=O)c2cc(NC(=O)Nc3ccc(F)cc3)ccc2O1	-13	6	97*	114*	30	11	-6
COc1ccc(S(=O)(=O)N(C)C[C@@H]2OCCCC[C@@H](C)Oc3ccc(N(C)C)cc3C(=O)N([C@H](C)CO)C[C@H]2C)cc1	2	0	76	·	·	·	·
C[C@H](CO)N1C[C@H](C)[C@@H](CN(C)Cc2ccc(Cl)c(Cl)c2)Oc2c(NC(=O)c3nc4ccccc4s3)cccc2C1=O	-39	10	102*	99*	87	-8	3
CN(C)CC(=O)N1CCCCN2[C@H](C1)[C@@H](c1ccc(-c3cccnc3)cc1)[C@@H]2CO	-30	7	65	·	·	·	·
C[C@H](CO)N1C[C@H](C)[C@H](CN(C)C(=O)Nc2ccc(C(F)(F)F)cc2)Oc2c(cccc2N(C)C)C1=O	-11	-1	96*	91	17	3	11
COc1ccc(CNC(=O)c2cc3c(c(-c4cccc(-c5cccc(C#N)c5)c4)n2)[C@H](CCO)N([S@@](=O)C(C)(C)C)C3)cc1	-80	·	90	·	·	·	·
C[C@@H]1CN([C@@H](C)CO)C(=O)c2cc(-c3cccnc3)cnc2O[C@H]1CN(C)C(=O)Nc1ccc2c(c1)OCO2	16	-1	39	·	·	·	·
COc1cccc(CNC(=O)C[C@@H]2C=C[C@@H](NC(C)=O)[C@H](CO)O2)c1	7	5	-12	·	·	·	·
C[C@H](NC(=O)C[C@H]1C[C@@H]2c3cc(NS(=O)(=O)c4ccc(F)cc4)ccc3O[C@@H]2[C@H](CO)O1)c1ccccc1	-22	-8	23	·	·	·	·
C[C@@H]1CN([C@H](C)CO)C(=O)c2cccc(NC(=O)Nc3ccc(C(F)(F)F)cc3)c2O[C@H]1CN(C)Cc1ccc(Cl)c(Cl)c1	-16	27	?	99*	108*	22	105*
C[C@H]1CN([C@@H](C)CO)C(=O)c2cc(-c3cccnc3)cnc2O[C@@H]1CN(C)C(=O)Nc1ccc2c(c1)OCO2	12	1	1	·	·	·	·
C[C@@H]1CN([C@H](C)CO)C(=O)c2cccc(NC(=O)Nc3cccc4ccccc34)c2O[C@H]1CN(C)C(=O)Nc1ccc2c(c1)OCO2	-19	-6	66	·	·	·	·
CN1c2ccc(-c3cccc(F)c3)cc2[C@H]2[C@H](CCN2C(=O)Cc2cccnc2)[C@H]1CO	8	4	84	·	·	·	·
O=C(C[C@@H]1CC[C@@H]2[C@H](COC[C@@H](O)CN2C(=O)Nc2ccc(Cl)c(Cl)c2)O1)NCc1ccc(F)cc1	-10	-16	95	·	·	·	·
C[C@H]1CN([C@@H](C)CO)S(=O)(=O)c2ccc(C3=CCCC3)cc2O[C@@H]1CN(C)S(=O)(=O)c1ccc(F)cc1	-42	8	123*	97*	101*	45*	10
COc1ccc(S(=O)(=O)N2CCCCN3[C@H](CO)[C@@H](c4ccc(C#CCC(C)C)cc4)[C@@H]3C2)cc1	-19	3	38	·	·	·	·
C[C@H]1CN([C@@H](C)CO)C(=O)c2cccc(NC(=O)Nc3ccc4c(c3)OCO4)c2O[C@H]1CN(C)Cc1ccc(C(F)(F)F)cc1	5	0	30	·	·	·	·
OC[C@@H]1[C@H](c2ccc(Br)cc2)[C@@H]2CN(Cc3cncnc3)CCCCN12	-8	0	96*	77	66	-7	-2
C[C@H](CO)N1C[C@H](C)[C@@H](CN(C)S(=O)(=O)c2ccc(F)cc2)Oc2c(NC(=O)C3CC3)cccc2C1=O	-1	2	-7	·	·	·	·
CO[C@@H]1CN(C)C(=O)c2ccc(NC(=O)C3CCOCC3)cc2OC[C@@H](C)N(Cc2nccs2)C[C@@H]1C	31	·	-37	·	·	·	·
CN1c2ccc(C3=CCCCC3)cc2[C@@H]2[C@@H](CCN2S(=O)(=O)c2ccccc2)[C@@H]1CO	-17	6	105*	96*	106*	33	78*
